This is a sample that favours compounds with a hit; in the whole collection about 12% have one here.
JMJD2A Tudor inh: qHTS Assay for Inhibitors of JMJD2A-Tudor Domain; 390,000 tested, 4.4% active; AlphaScreen JMJD2A-Tudor / H3K4me3 peptide binding; Potency, µM (top dose mostly 114 µM), without a hit: at the top dose activity change, negative = inhibition, actives largely listed as inhibitors; Lysine-specific demethylase 4A (Homo sapiens), O75164; note: % is set by controls: 0 for no effect and ±100 for the full control effect; nearly all actives have a fitted effect of over 50% in size
G9a block: qHTS Assay for Inhibitors of Histone Lysine Methyltransferase G9a; Histone-lysine N-methyltransferase EHMT2 (Homo sapiens), Q96KQ7; G9a H3K9 monomethylation, AlphaScreen, 2 h; Potency, µM (series often up to 102 µM), for inactives: at the top dose activity, negative = inhibition, hits mostly inhibitors; 350,000 tested, 8.8% active; AID 504332, 2011; note: % is set by controls: 0 for no effect and ±100 for the full control effect; nearly all actives have a fitted effect of over 75% in size
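Methyltransferase reactions run at room temperature for 2 h (20 nM enzyme, 500 nM biotin-H3K9 peptide, 20 uM SAM) after a 15 min compound preincubation; product detected by AlphaScreen beads and anti-H3K9me1 antibody.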
BAZ2B inh: qHTS Assay for Inhibitors of BAZ2B; Potency, µM (doses to about 114 µM), without a hit: at the top dose activity change, negative = inhibition, most hits filed as inhibitors; Bromodomain adjacent to zinc finger domain protein 2B (Homo sapiens), Q9UIF8; AlphaScreen BAZ2B-H3K14Ac peptide displacement; 360,000 tested, 4.4% active; AID 504333, 2011; note: % is set by controls: 0 for no effect and ±100 for the full control effect; nearly all actives have a fitted effect of over 60% in size
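Multi-concentration screen (max 110 uM) measuring displacement of acetylated histone H3 peptide from BAZ2B by AlphaScreen, using 50 nM protein, 50 nM peptide and 10 ug/mL streptavidin donor plus Ni-chelate acceptor beads.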
TDP1 block: qHTS Assay for Inhibitors of Tyrosyl-DNA Phosphodiesterase (TDP1) | Potency, µM (doses to about 130 µM), for inactives: top-dose activity change, negative = inhibition, hits mostly inhibitors | Tyrosyl-DNA phosphodiesterase 1 (Homo sapiens), Q9NUW8 | 350,000 tested, 0.28% active | recombinant TDP1, AlphaScreen DNA substrate cleavage | AID 485290, 2010; note: % is set by controls: 0 for no effect and ±100 for the full control effect; nearly all actives have a fitted effect of over 40% in size
Target sequence (Q9NUW8 whole entry, looked up): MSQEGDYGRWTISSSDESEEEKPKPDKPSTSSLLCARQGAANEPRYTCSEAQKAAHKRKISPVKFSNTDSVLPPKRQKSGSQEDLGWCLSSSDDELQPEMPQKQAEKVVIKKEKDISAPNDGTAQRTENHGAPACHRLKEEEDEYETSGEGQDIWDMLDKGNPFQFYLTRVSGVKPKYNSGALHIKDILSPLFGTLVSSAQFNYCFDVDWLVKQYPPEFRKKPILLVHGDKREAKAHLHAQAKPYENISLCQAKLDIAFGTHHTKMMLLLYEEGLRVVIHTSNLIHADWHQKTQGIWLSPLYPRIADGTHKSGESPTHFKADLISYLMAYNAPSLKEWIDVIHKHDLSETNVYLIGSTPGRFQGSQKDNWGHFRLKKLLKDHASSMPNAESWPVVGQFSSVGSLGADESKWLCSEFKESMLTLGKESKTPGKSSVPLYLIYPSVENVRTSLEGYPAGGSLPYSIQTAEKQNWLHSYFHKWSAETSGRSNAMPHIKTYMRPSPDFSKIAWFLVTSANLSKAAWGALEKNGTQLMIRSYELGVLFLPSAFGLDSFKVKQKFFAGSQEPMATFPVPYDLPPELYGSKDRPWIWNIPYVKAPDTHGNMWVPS
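Enzyme-compound mixtures sat 15 min at room temperature, followed by a 5 min reaction with 15 nM final substrate and 10 min with AlphaScreen beads. Recombinant human Tdp1 was used at 1 nM final.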
HP1b chromo inh: HTS for Inhibitors of HP1-beta Chromodomain Interactions with Methylated Histone Tails | AlphaScreen HP1-beta / biotin-H3K9me3 peptide binding | Potency, µM (doses to about 114 µM), without a hit: at the top dose activity change, negative = inhibition, actives largely listed as inhibitors | 390,000 tested, 0.56% active | AID 540317, 2011; note: nearly all actives have a fitted effect of over 70% in size
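AlphaScreen: HP1-beta (50 nM) preformed 30 min with biotin-H3(1-18)K9me3 peptide (50 nM) in PBS pH 7.4, 0.01% Tween-20. Compound added for 30 min at RT, then streptavidin donor/nickel chelate acceptor beads (10 ug/mL) for 30 min.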
Sfp PPTase inh: qHTS Assay for Inhibitors of Bacillus subtilis Sfp phosphopantetheinyl transferase (PPTase); Biochemical Sfp PPTase activity, qHTS; Potency, µM, inactives show largest response in the series, negative = inhibition, actives largely listed as inhibitors; 310,000 tested, 3.5% active;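 note: the enzyme is Sfp with the accession as filed and its product quenches rhodamine fluorescence; 0% = enzyme reaction without inhibitor and -100% = no enzyme wells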
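Fluorescence-quenching assay: 15 nM Sfp-PPTase preincubated 15 min at room temperature with compound, then 5 uM rhodamine-CoA and 12.5 uM BHQ-2-labelled YbbR peptide added. Fluorescence (ex 525/em 598 nm) read at start and after 30 min; difference gives rate.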
Active calls of the source: *; ? = inconclusive; nt = not tested or not shown; [ ] = remark or other dose. Calls come from the whole dose curve; as a rule, active = well fitted curve in the direction sought with a large enough effect; inconclusive = small, poorly fitted or top-dose-only effect, or another doubt; inactive = no such curve, though single readings can be large; an effect the other way counts as inactive or inconclusive. Potency is the fitted concentration of half-maximal effect.

SMILES | JMJD2A Tudor inh | G9a block | BAZ2B inh | TDP1 block | HP1b chromo inh | Sfp PPTase inh
Cc1cc(C(=O)CCl)c(C)n1CCc1ccccc1 | 45µM* | 50µM* | -23% | 4% | ? | 20µM*
CC1CC(C)CN(c2ccc(-n3cnnn3)cc2[N+](=O)[O-])C1 (stereo not drawn) | ? | ? | ? | 5% | -28% | -2%
COc1ccc(C/C(C)=N/NC(=S)Nc2ccc(Cl)cc2)cc1 | -18% | 7.1µM* | -34% | -3% | 11% | ?
CN1CC(c2ccccc2)Oc2ccccc2C1=S (stereo not drawn) | -12% | nt | nt | nt | 52% | nt
Brc1c(CSc2nncn2-c2ccccc2)nc2sccn12 | -15% | 43%[59 µM] | 39% | 6% | 13% | -4%
CCC(C)(C)n1nnnc1CN(Cc1cc2cc(OC)ccc2[nH]c1=O)C1CCCC1 | -33% | -5% | -2% | 4% | 7% | 12%
O=C1N=C(N2CCN(c3ccccc3)CC2)S/C1=C\c1ccco1 | ? | 40µM* | 50µM* | -5% | -9% | -65%
O=C(CN1C(=O)c2ccccc2C1=O)NCC(=O)OCC(=O)c1ccc(Br)cc1 | -16% | nt | 0% | 4% | 26% | 9%
CCOc1ccc(-c2nc(C#N)c(N3CCN(Cc4ccccc4)CC3)o2)cc1 | ? | 10µM* | ? | 8% | ? | -7%
COc1ccc(CNCc2ccccc2C(F)(F)F)cc1 | 28µM* | 8.9µM* | 79µM* | nt | ? | -22%
CCC(C)(C)n1nnnc1C(c1ccc(F)cc1)N1CCN(C(=O)c2ccco2)CC1 (stereo not drawn) | -16% | -10% | 1% | 5% | 11% | 8%
CN(Cc1nc2ccccc2c(=O)[nH]1)C(=O)c1cccc(S(=O)(=O)N2CCc3ccccc32)c1 | -17% | nt | nt | 0% | 27% | nt
C=C(C)C(=O)N1CC2(CC(c3cccc(NC(=O)CCCCC)c3)=NO2)C[C@H]1C(N)=O (stereo partly drawn) | -14% | -5%[12.7 µM] | -2% | 5% | 24% | 1%
COC(=O)[C@@]1(Cc2ccc(F)cc2)[C@H]2c3cc(C(=O)N4CCCC4)n(CCCNc4ncc(C(F)(F)F)cc4Cl)c3C[C@H]2CN1C(=O)c1ccccc1 | ? | 32µM* | -35% | 13% | 4% | 4%
Cc1c(NC(=O)c2c(N)sc3c2CCCC3)c(=O)n(-c2ccccc2)n1C | -13% | ? | 10% | 7% | 24% | 28µM*
C[C@@H]1[C@H]2CCCC[C@H]2CN(C(=O)OC(C)(C)C)[C@@H]1c1cn(Cc2ccccc2)c2ccc(F)cc12 | -8% | nt | nt | 0%[56.1 µM] | 27% | nt
Cc1ccc(NC(=O)CSc2nc(-c3ccc(C(C)(C)C)cc3)nc3cc(=O)[nH]n23)cc1C | -1% | 18%[59 µM] | -4% | 3% | 25% | nt
Cc1nn(C)c(C)c1NC(=S)Nc1ccc(S(=O)(=O)Nc2ncccn2)cc1 | -6% | 71µM* | -15% | 5% | 12% | -19%
COCCCNC(=O)c1ccc2c3c(onc13)-c1ccccc1C2=O | 50µM* | nt | 20µM* | 7% | ? | 56µM*
O=C(NCc1ccccc1Cl)c1ccc2nnsc2c1 | -20% | 11% | 4% | -5% | 8% | 8%
Cc1cccc(NC(=O)/C(C#N)=C\c2ccc(C(=O)O)cc2)c1 | 5% | -46% | -18% | 0% | 33% | 35µM*
Brc1ccc(CN2CCc3nc(N4CCN(c5ncccn5)CC4)ncc3C2)cc1 | 45µM* | ? | 50µM* | 4% | -32% | nt
Cc1cccc(N2C(=O)CSC23C(=O)N(CC(=O)NCCc2ccccc2)c2ccccc23)c1 (stereo not drawn) | -10% | -4%[59 µM] | 7%[57.1 µM] | 1% | -1% | nt
Cc1ccc(-n2ncc3c(Nc4cccc(C(F)(F)F)c4)ncnc32)cc1C | -11% | -5%[59 µM] | 10% | 3% | 58% | nt
CCOc1ccc(C(=O)NN2C(=O)C3C4C=CC(O4)C3C2=O)cc1 (stereo not drawn) | -11% | 6.3µM* | 3% | 8% | 25% | 28µM*
SMILES | JMJD2A Tudor inh | G9a block | BAZ2B inh | TDP1 block | HP1b chromo inh | Sfp PPTase inh
O=C(CN1C(=O)S/C(=C\c2ccccc2)C1=O)NCCCn1ccnc1 | ? | 35µM* | ? | 5% | 30% | -23%
CC(=O)Nc1ccc(S(=O)(=O)NNC(=O)c2sc(=S)n(C)c2C)cc1 | 0.71µM* | 0%[59 µM] | -11% | -3% | 13% | -21%
CCn1c(C)nc2cc(S(N)(=O)=O)ccc21 | 14µM* | nt | 4% | 3% | -3% | 0%
CNC(=O)c1cccc(NC(=O)c2ccccc2OCc2ccccc2)c1 | -18% | 19% | 6% | 3% | 12% | 0%
O=C1OC(Nc2nc3ccccc3s2)c2ccccc21 (stereo not drawn) | 3% | 50µM* | -12% | 4% | 52% | 5%
CCOC(=O)/C=C1/SCC(=O)N1CC(=O)Nc1cccc(F)c1 | -12% | 13%[2.33 µM] | 4% | 0%[56.1 µM] | 10% | nt
COc1ccc(CNC(=O)C2CCN(C(=O)N3CCOc4ccc(Cl)cc43)CC2)cc1 | ? | 1%[59 µM] | 14% | 9% | 9% | nt
COC(=O)[C@@]1(Cc2ccccc2)[C@H]2c3cc(C(=O)N4CCCC4)n(Cc4cc(F)cc5c4OCOC5)c3C[C@H]2CN1C(=O)c1ccccc1 | nt | nt | nt | 15% | nt | -3%
Cc1cccc(C(=O)Nc2cccc(OCc3cc(=O)n4cc(C)sc4n3)c2)c1 | -26% | -16%[59 µM] | -1% | 6% | 11% | nt
CCc1cccc(C)c1Nc1nn2c(=O)c3ccccc3nc2s1 | -20% | 7.1µM* | 0% | nt | ? | nt
O=C(COC(=O)CNC(=O)c1ccc(Cl)cc1Cl)NC(=O)NCc1ccccc1 | 0% | 56µM* | 2% | 2% | 42% | nt
CCOC(=O)C1CCCN(Cc2cc(=O)oc3cc(C)c(C)cc23)C1 (stereo not drawn) | 8% | ? | 1% | -4% | 42% | 6%
CCOC(=O)c1cc(S(=O)(=O)N2CCN(c3cc(C)ccc3C)CC2)[nH]n1 | -33% | 4µM* | 50µM* | 3% | -4%[57 µM] | nt
C/C(=C\c1cccc(Br)c1)C(=O)c1c(C)cc(C)[nH]c1=O | -9% | 17%[2.33 µM] | -2% | nt | 9% | 8%
Cc1ccc(C)c(SCC(=O)Nc2cccc(S(=O)(=O)NC3=NCCCCC3)c2)c1 | -28% | 16%[59 µM] | -6% | -3% | 18% | 2%
Cc1cccc(C)c1-c1ccc(CN2C(CC(C)C)C(=O)N(Cc3cn(CC4CCCCC4)nn3)CCS2(=O)=O)cc1 (stereo not drawn) | -26% | nt | nt | nt | 8% | nt
S=c1[nH]ncc2ccccc12 | 50µM* | 45µM* | 7% | 8% | 25% | -18%

Assay outcomes (PubChem BioAssay)
